Source: PubChem BioAssay
Bcl-xL primary: inhibitors of human Bcl-xL, primary screen, biochemical, fluorescence polarization, HTS | 0.7% of 320,000 active | Bcl-2-like protein 1 (Homo sapiens), Q07817 | inhibition, % at 10.9 µM | GST-Bcl-xL / FITC-Bim BH3 peptide fluorescence polarization;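 active = inhibition above the mean of all tested compounds plus 3 SD, cutoff set per campaign, cut at about 30% in these data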;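 note: inhibitors lower millipolarization by displacing the labeled peptide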
C-LANA FP: inhibitors of KSHV C-LANA binding to DNA, primary screen, biochemical, fluorescence polarization, FAM-LBS DNA, MBP-C-LANA, single point; Kaposi's sarcoma herpesvirus LANA C-terminal domain (residues 932-1162) DNA binding; inhibition, % at 9 µM; 0.078% of 340,000 active;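 active = highest replicate inhibition at or above 60% at 9 µM, even if other replicates fall short; inactive = all replicates below 60% inhibition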
eLon inh: inhibitors of E. coli Lon protease, primary screen, biochemical, fluorescence polarization | P0A9M0 | purified E. coli Lon protease | inhibition, % at 7.94 µM | 0.42% of 360,000 active | AID 602123, 2011; in the data active = inhibition above about 13%, passing the limit was not always enough
Target sequence (P0A9M0 whole entry, looked up): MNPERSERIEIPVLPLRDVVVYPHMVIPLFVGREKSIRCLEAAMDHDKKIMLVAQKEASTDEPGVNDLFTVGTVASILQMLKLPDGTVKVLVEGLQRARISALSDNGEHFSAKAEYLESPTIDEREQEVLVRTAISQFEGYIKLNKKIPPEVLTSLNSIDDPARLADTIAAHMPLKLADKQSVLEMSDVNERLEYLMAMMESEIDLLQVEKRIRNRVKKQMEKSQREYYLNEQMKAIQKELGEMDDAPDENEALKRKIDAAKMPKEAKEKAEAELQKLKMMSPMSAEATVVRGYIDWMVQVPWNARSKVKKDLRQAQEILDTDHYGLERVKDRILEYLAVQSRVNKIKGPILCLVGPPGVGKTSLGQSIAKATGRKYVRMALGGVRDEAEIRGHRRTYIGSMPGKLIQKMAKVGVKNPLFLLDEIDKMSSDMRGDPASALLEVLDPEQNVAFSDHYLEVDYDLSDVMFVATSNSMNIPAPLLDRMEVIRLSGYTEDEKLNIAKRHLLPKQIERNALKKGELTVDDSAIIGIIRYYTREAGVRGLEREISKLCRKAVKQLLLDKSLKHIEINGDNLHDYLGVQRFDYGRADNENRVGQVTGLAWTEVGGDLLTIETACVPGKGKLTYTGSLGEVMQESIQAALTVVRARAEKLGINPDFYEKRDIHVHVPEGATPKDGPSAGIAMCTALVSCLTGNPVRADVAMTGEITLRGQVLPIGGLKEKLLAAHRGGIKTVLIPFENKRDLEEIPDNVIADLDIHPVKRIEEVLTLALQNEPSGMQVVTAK
MEX-5 binding: MEX-5 zinc finger RNA-binding disruptors – biochemical, C. elegans, fluorescence polarization, MLPCN library, primary screen. activity score (negative = inhibition of binding), % at 10 µM. Zinc finger protein mex-5 (Caenorhabditis elegans), Q9XUB2. AID 1832, 2009. MEX-5/FITC-TCR2 RNA binding; hits give low values. 0.38% of 300,000 active;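 active = inhibition past about -25% in most replicates, and total fluorescence under double the plate's negative control median, limit read from the data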
GLD-1 TGE inh: GLD-1/TGE RNA complex disruptors, primary screen, biochemical, fluorescence polarization; Female germline-specific tumor suppressor gld-1 (Caenorhabditis elegans), Q17339; purified GLD-1 + fluorescein TGE RNA; inhibition, % at 5.96 µM; 0.44% of 320,000 active; AID 2280, 2010;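 active = percent inhibition above a per-plate cutoff, the plate mean of test compounds plus 3 SD, cut at about 30% in these data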
Keap1-Nrf2 PPI: Keap1-Nrf2 protein-protein interaction inhibitors, primary screen, biochemical, fluorescence polarization, single point; Keap1 Kelch-Nrf2 peptide fluorescence polarization, 1536-well; Kelch-like ECH-associated protein 1 (Homo sapiens), Q14145; 0.15% of 340,000 active; inhibition, % at 9.4 µM; in the data active = inhibition above about 12%;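 note: human Keap1 Kelch domain with fluorescein labeled Nrf2 9mer peptide probe; higher means more block of Keap1 binding to Nrf2 peptide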
GLD1 RNA confirm: GLD-1/TGE RNA binding inhibitors, retest, confirmation, biochemical, fluorescence polarization, triplicate; shares compounds with GLD-1 TGE inh; GLD-1/FL-TGE RNA fluorescence polarization; inhibition, % at 5.96 µM; 10% of 550 active; AID 2459, 2010;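 active = average inhibition across triplicates above the hit cutoff set in the primary screen, cut at about 32% in these data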
Hits are given with their value; 0 = inactive; - = no result given. Sampled rows, rich in hits. Any-hit rate of the full collection: about 1.2%.

SMILES	Bcl-xL primary	C-LANA FP	eLon inh	MEX-5 binding	GLD-1 TGE inh	Keap1-Nrf2 PPI	GLD1 RNA confirm
Cc1cc2cc(CNC(=O)c3ccc4c(c3)OCO4)ccc2n1C	33	0	25	0	44	0	0
CN(C)CCCN(C(=O)c1cc(-c2cccs2)nc2ccccc12)c1nc2ccc(F)cc2s1	0	0	0	0	0	0	-
CN(C)c1ccc(C(CNC(=O)c2ccc(-c3ccccc3)cc2)N2CCOCC2)cc1 (stereo not given)	80.0	0	0	0	37.3	0	0
COc1ccc(CNC(=O)CN2CCN(S(=O)(=O)c3ccccc3)CC2)cc1	0	0	0	-	0	0	-
CCCCCCc1cc2cc(S(=O)(=O)c3ccc(C)cc3)c(=O)oc2cc1O	0	0	0	0	39	0	0
NC(=O)c1ccc(Oc2cccc3cccnc23)c([N+](=O)[O-])c1	33	0	0	0	0	0	-
Cc1ccc(S(=O)(=O)N2CCC(C(=O)Nc3cc(C(F)(F)F)ccc3N3CCOCC3)CC2)cc1C	0	0	0	0	0	0	-
COc1ccccc1C(=O)Nc1ccc(-c2nnn(CC(=O)N3CCN(C(=O)c4ccco4)CC3)n2)cc1	0	0	0	0	51	0	0
Cc1ccc2c(Cl)c(Cc3ccccc3)c(=S)[nH]c2n1	-	0	0	-	-	0	-
CNc1ccccc(-c2ccc3ccccc3n2)c1=O	48.5	0	0	0	34.8	0	0
O=C(O)c1ccc2c(c1)C1C=CCC1C(c1cc3c(cc1Br)OCO3)N2 (stereo not given)	0	0	0	0	0	0	-
CO/N=C\Cc1oc(=O)c(NC(=O)c2ccccc2)cc1C(=O)OC	36	0	0	0	37	0	0
CC(/C=C/c1ccc(N(C)C)cc1)=N\N=C1\NC(=O)CC(C(=O)Nc2ccccc2)S1 (stereo not given)	0	0	0	0	33	0	0
Cc1cc2ccccc2n1CCNC(=O)C1CC1	0	0	0	0	34.5	0	0
CCc1nc2c(OCC(=O)C(C)(C)C)cccn2c1N(C=O)Cc1ccccc1	-	-	0	-	-	-	-
CN(C)/C=C1\SC(=S)N(c2ccc(Br)cc2)C1=O	131	0	0	0	73	0	32
Nc1cccc2c1C(=O)N(Cc1cccc(Cl)c1)C2=O	0	0	0	0	32.0	0	38.8
O=C(NCCN1CCOCC1)c1ccc(NC(=O)c2ccc(Br)o2)cc1	-	-	0	-	-	-	-
NS(=O)(=O)c1ccc2c(c1)C1C=CCC1C(C1CC=CCC1)N2 (stereo not given)	46	0	0	0	34	0	0
Cc1cc(NS(=O)(=O)c2ccccc2)ccc1NS(=O)(=O)c1ccccc1	-	0	0	-	-	0	-
N#CC1=C(N)C2=CCCC[C@H]2[C@H](c2cccc(F)c2)C1(C#N)C#N	44	0	0	0	37	0	0
COC(=O)CN1C(=O)N/C(=C/c2ccc(C)o2)C1=O	0	0	0	0	63	0	0
Nc1n[nH]c2cc(=O)n(-c3cccc(C(F)(F)F)c3)nc12	43	0	0	0	39	0	0
O=C(Cc1cccc(NC(=O)C2CCCN(C(=O)C3CCCC3)C2)c1)Nc1ccc(C(=O)N2CCCCC2)cc1 (stereo not given)	-	0	0	-	-	0	-
COC/C=C/C1=CC2=CC(=O)C(C)(OC(=O)c3cnc4ccccc4n3)C(=O)C2=CN1CCCOC(C)C (stereo not given)	0	0	0	0	0	0	-
SMILES	Bcl-xL primary	C-LANA FP	eLon inh	MEX-5 binding	GLD-1 TGE inh	Keap1-Nrf2 PPI	GLD1 RNA confirm
CC1CCCC(NC(=O)COC(=O)c2cc(S(=O)(=O)N3CCOCC3)ccc2F)C1C (stereo not given)	0	0	0	-	0	0	-
CCOC(=O)c1sc(=S)n(-c2ccc3c(c2)OCO3)c1N	106.3	0	0	0	49.4	0	0
N#CC1=C2N=C(N)c3ccccc3N2C2=C(C(=O)CCC2)C1c1cccc(Cl)c1 (stereo not given)	0	0	0	0	47.9	0	0
Cc1ncc([N+](=O)[O-])n1CC(=O)Nc1ccccc1Cl	-	-	0	-	-	-	-
CC(C)N(C(=O)[C@H]1CC(CC(=O)NCC23CC4CC(CC(C4)C2)C3)C(=O)N2CCc3c([nH]c4ccccc34)[C@]12C)C(C)C (stereo not given in full)	-	0	0	-	0	0	-
Cc1ccc(CS(=O)(=O)Cc2ccc(C(=O)NC3CC3)o2)cc1	0	0	0	0	33.0	0	0
CCCN(C(=O)CCNC(=O)Cn1cnc2ccccc2c1=O)c1cccc(Cl)c1	0	0	0	0	0	0	-
CCC1CN(C(=O)N2CCC(C(=O)NCCc3ccc(OC)cc3OC)CC2)c2ccccc2O1 (stereo not given)	0	0	0	0	0	0	-
N#CCC(=O)Nc1ccc(C(=O)OCC(=O)c2ccc3c(c2)NC(=O)CO3)cc1	0	0	0	-	0	0	-
O=C1SC(SCc2ccccc2Cl)=N/C1=C\c1ccc(C(=O)O)cc1	0	0	0	-40.7	0	0	-
Cc1c(N/C=C(\Cl)C(=O)C(F)(F)F)c(=O)n(-c2ccccc2)n1C	0	0	0	0	0	0	-
Cc1nc2ccc(C(=O)NCCCn3ccnc3)cn2c1N(C)C(=O)CCc1ccccc1	-	-	0	-	-	-	-
Cc1ccc(S(=O)(=O)N2CCOCC2)cc1C(=O)N1C(=O)c2cccc(N)c2C1=O	30	0	0	0	32	0	0
O=C(c1cccc(C(=O)N2CCN(c3ncccn3)CC2)c1)N1CCN(c2ncccn2)CC1	0	0	0	0	0	0	-
Oc1c(Br)cc(Br)cc1C=Nc1cccc2ncccc12	74.2	0	0	0	53.0	0	0
COc1ccc(N=Cc2nc(-c3ccco3)oc2O)cc1	0	0	0	0	0	0	-
CC1CN2C(c3ccc([N+](=O)[O-])cc3)=CSC2=N1 (stereo not given)	0	0	0	0	0	0	-
Cc1nnc(Sc2cc(NCCCO)c([N+](=O)[O-])c3nonc23)s1	-	0	0	0	-	0	-
CCc1ccc(O)c(N=Cc2ccccc2O)c1	0	0	0	0	0	0	-
CC(=O)Nc1cccc(C(=O)NC2CCCc3c2cnn3-c2cc(C)cc(C)c2)c1 (stereo not given)	0	0	0	0	58	0	0
COc1ccc(/C=C/C(=O)OCC(=O)NC2CCCCC2C)c(OC)c1 (stereo not given)	0	0	0	-	0	0	-
COc1ccc(OCC(=O)Nc2cc(S(=O)(=O)N3CCCC3)ccc2Cl)cc1	-	0	0	-	-	0	-
Cc1ccc(/C=C2/NC(=O)N(Cc3ccccc3)C2=O)o1	38	0	0	0	50	0	0
COCC(=O)NCc1ccc2c(c1)cc(C)n2C	0	0	0	0	36	0	0
Cn1nc(-c2ccccc2)cc1NS(=O)(=O)c1ccc(C#N)cc1	100	0	0	0	61	0	0
